# In all, about 1,600 compounds went through this assay and about 990 (62%) were called active. Not shown: some 30% with an inconclusive outcome. The call rests on the fitted dose curve; in most records, active means well fitted inhibition curve with a large enough effect; inconclusive means small, poorly fitted or top-dose-only effect; inactive means no such curve, though single readings can be large or run the other way. So high a share suggests a set chosen from earlier hits. Only a sample is shown.
# Assay: qHTS for Inhibitors of TGF-b: Confirmation of Cherry Picks; further: nearly all actives have a fitted effect of over 65% in size
# Conditions: HepG2 CAGA-GFP TGF-b reporter, GFP fluorescence, 18 h, cells stimulated with TGF-beta, 500 pg/mL; series mostly up to 46.1 µM
# Source text: TGF-b is a main component in the TGF-b signaling pathway which plays diverse roles in cellular and development pathways. TGF-b is mediated through transcription factors called "Smads". Although the Smad-dependent pathway is the primary canonical TGF-b signaling mode, TGF-b1 can also activate alternative signaling pathways, including those involving MAPK (ERK, JNK and p38). This interaction may mediate or enhance Smad-dependent responses, or can exert Smad-independent effects. The complexity of this signaling cascade allows the TGF-b superfamily to perform unique, overlapping or redundant functions. We believe that targeting the TGF-beta pathway at the Smad-transcription factor level may eliminate the consequences of disrupting the entire pathway and offer specificity without affecting other signaling pathways. Smad3 is the primary transducer of TGF-b's signals and Smad3 regulates many functions attributed to TGF-b signaling. We hypothesize that Smad3 inhibitors will selectively eliminate Smad3-specific TGF-beta signals without undesired off-target effects. We aim to identify Smad3-small molecule antagonists using a quantitative high throughput screening (qHTS) approach. In this assay, hits identified from the primary screen were re-tested. MH087449NIH Chemical Genomics Center [NCGC] NIH Molecular Libraries Probe Centers Network [MLPCN] MLPCN Grant: MH087449 Assay Submitter (PI): Sushil Rane, National Institute of Diabetes and Kidney Diseases
# Suspensions of trypsinized HEPG2 CAGA-GFP cells were dispensed into white, tissue culture-treated, solid 1536-well plates at 5uL/well (1000 cells/well final concentration) in DMEM medium supplemented with 1% FBS. Plates were incubated at 37 degrees C for 2 hours, after which 23 nL of compounds or DMSO were delivered to each well using a pin tool. One uL of recombinant TGF-beta in DMEM (1% FBS) was then dispensed (500 pg/mL final concentration), and plates were incubated at 37 degrees C for 18 hours. The plates were measured on an Acumen eX3 Explorer plate reader for GFP fluorescence (ex488/em500-530). GFP values were calculated by determining the mean GFP fluorescence of individual cells, and compiling these values for each well to determine a total well GFP signal. The %Activity was determined from the corrected fluorescence values. A titration of the known TGF-B inhibitor SB431542 was included to monitor plate performance, while unstimulated HEPG2 (-TGF-B) control wells were used to normalize %Activity of identified inhibitors; unstimulated wells corresponded to 100%Activity (full inhibition), while stimulated cell controls (+DMSO) were used to normalize 0%Activity (no inhibition). Concentration-response curves were fitted to the signals arising from the resulting fluorescence. The concentration-effect curves were then classified based on curve quality (r2), response magnitude and degree of measured activity, and compounds were subsequently categorized based on their curve class.
# Potency means the concentration at half of the fitted maximal effect.
row,Structure (SMILES),Potency
1,Clc1ccc(Nc2nc(-c3cccs3)cs2)nc1,13 µM (active)
2,CCOc1ccc(CCN2C(=S)N([C@@H](CC(C)C)CN3CCC[C@@H]3CN3C(=S)NC[C@@H]3Cc3ccc(O)cc3)C[C@@H]2CC(C)C)cc1,18.4 µM (active)
3,Cc1cccc(NC(=O)c2nc(S(=O)(=O)Cc3ccccc3)ncc2Cl)c1,4.11 µM (active)
4,c1ccc2cc3c(NCCN4CCOCC4)ccnc3cc2c1,18.4 µM (active)
5,CCOC(=O)C1=C(N)N(c2ccc(C)cc2)C2=C(C(=O)CCC2)C1c1cccs1 (stereo not given),23.1 µM (active)
6,O=C(Nc1ccc(Cl)cc1)Nc1nnc(/C=C/c2ccccc2)s1,inactive
7,O=C(Nc1nnc(S(=O)(=O)N2CCCCCC2)s1)c1cccc(Br)c1,23.1 µM (active)
8,COc1ccc2nc(N3CCN(C(=O)c4ccc([N+](=O)[O-])o4)CC3)sc2c1,20.6 µM (active)
9,CN(C)c1nc(=Nc2cccc(Cl)c2)ss1,5.17 µM (active)
10,Clc1cccc(Cc2c(-c3cccc(Cl)c3)nc3ccc(Cl)cn23)c1,18.4 µM (active)
11,Cc1cccc(NS(=O)(=O)c2ccc(-c3cnc(C4CC4)o3)cc2)c1,16.4 µM (active)
12,O=C(Nc1ccc(C2CC2(Cl)Cl)cc1)c1cccc([N+](=O)[O-])c1 (stereo not given),inactive
13,Oc1c(CN2CCN(c3ccc(F)cc3)CC2)cc(Cl)c2cccnc12,6.51 µM (active)
14,Cc1cccc2sc(N(CCCN(C)C)C(=O)CCS(=O)(=O)c3ccccc3)nc12,5.17 µM (active)
15,CCCOc1ccc(F)cc1-c1cc(C(=O)Nc2ccc(F)c(Cl)c2)[nH]n1,20.6 µM (active)
16,Cc1ccc(S(=O)(=O)Nc2nc3ccccc3nc2N2CCc3ccccc3C2)cc1,18.4 µM (active)
17,COc1ccc(CNC(=O)C[C@H]2C[C@H](C(=O)N3CCOCC3)[C@@]3(CCC4CCCC4)c4[nH]c5ccc(Cl)cc5c4CCN3C2=O)cc1OC,4.61 µM (active)
18,O=[N+]([O-])c1ccccc1S(=O)(=O)Nc1cccc2cccnc12,13 µM (active)
19,O=C(/C(=C/c1cccc(Cl)c1)c1nc2ccccc2[nH]1)c1ccccc1,2.91 µM (active)
20,COc1cc(NC(=O)c2[nH]cnc2C(N)=O)cc(C(=O)Nc2cccc(C(F)(F)F)c2)c1,16.4 µM (active)
21,COc1ccc(-c2onc(C)c2-c2ccc3c(c2)OCCO3)c(O)c1,16.4 µM (active)
22,COc1cc(NC(=O)c2ccccc2NS(=O)(=O)c2ccc(Cl)s2)cc(OC)c1,5.8 µM (active)
23,CC(=O)c1cccc(-c2cnc3c(NC=O)cc(-c4ccc(N(C)C)cc4)cn23)c1,7.31 µM (active)
24,COC(=O)COc1cccc2c(=O)n(CC(=O)NCc3ccccc3)ccc12,inactive
25,O=C(Nc1ccc(Br)cn1)c1ccc([N+](=O)[O-])o1,18.4 µM (active)
26,CCN(CC)C(=O)C1=C(C)N(Cc2ccc(C(C)(C)C)cc2)C(=O)C(CC(=O)NCc2cccc3ccccc23)C1 (stereo not given),14.6 µM (active)
27,COc1cccc2sc(N(CCCN(C)C)C(=O)CCS(=O)(=O)c3ccccc3)nc12,3.26 µM (active)
28,COc1cc(CC(=O)Nc2nc(-c3ccc(F)c(F)c3)cs2)cc(OC)c1OC,11.6 µM (active)

row,Structure (SMILES),Potency
1,Clc1ccc2c(c1)C1=C(C(c3ccncc3)O2)C(c2ccc(Br)cc2)n2ncnc2N1 (stereo not given),2.31 µM (active)
2,Cc1nc(/N=C(\N)NC(=O)NC2CCCCC2)nc2ccccc12,11.6 µM (active)
3,S=C(NCC1COc2ccccc2O1)Nc1ccc(Br)cc1 (stereo not given),18.4 µM (active)
4,COc1cc(/C=C2\Oc3ccc(C#Cc4ccc(O)cc4)cc3C2=O)cc(OC)c1,6.51 µM (active)
5,O=C(NC1=CC(=O)c2ccccc2C1=O)c1ccccc1,5.17 µM (active)
6,COc1ccc(CC(=O)Nc2ccccc2NC(=O)c2ccco2)cc1OC,inactive
7,Cc1nn(-c2ccccc2)c(C)c1/C=N/NC(=O)CSc1nc2ccccc2c(=O)n1-c1ccccc1,2.31 µM (active)
8,COC(=O)N/N=C/c1cn(CCCOc2ccc(C)cc2)c2ccccc12,14.6 µM (active)
9,Cc1cccc(-c2nc(Nc3ccc(O)cc3)c3ccccc3n2)c1,18.4 µM (active)
10,COc1ccc(C(=O)c2c3ccc([N+](=O)[O-])cc3[n+]([O-])n2CCCN)cc1,18.4 µM (active)
11,c1ccc(-c2cn3c(n2)CCc2ccc4cccnc4c2-3)cc1,inactive
12,CC(=O)c1ccc(-c2cnc3c(NC=O)cc(-c4cccc(NS(C)(=O)=O)c4)cn23)cc1,0.731 µM (active)
13,CN(C)CCNC(=O)c1ccc(Cl)c2cc3ccccc3nc12,3.26 µM (active)
14,CCCOc1ccccc1C1CC(=O)Nc2cc3c(cc21)OCO3 (stereo not given),8.2 µM (active)
15,OCCCNc1nccc(-c2cc(Nc3cccc(Cl)c3)ncn2)n1,0.411 µM (active)
16,Cc1cccc(CS(=O)(=O)c2ncc(Cl)c(C(=O)Nc3ccc(F)cc3)n2)c1,5.17 µM (active)
17,Cc1ccnc(NC(=O)C2CCN(S(=O)(=O)c3c(C)c(C)cc(C)c3C)CC2)c1,7.31 µM (active)
18,CN(c1ccccc1)S(=O)(=O)c1ccc(C(=O)N2CCN(c3ccccc3Cl)CC2)cc1,5.8 µM (active)
19,OCC1OC(n2cnc3c(N4CCCC4)ncnc32)C(O)C1O (stereo not given),2.59 µM (active)
20,COc1cc(NC(=O)COC(=O)c2ccc([N+](=O)[O-])s2)cc(OC)c1OC,23.1 µM (active)
21,CC(=NNC(=S)N1CCCCCC1)c1ccccn1,0.651 µM (active)
22,CCC(C)N1C(=O)S/C(=C/c2ccc(Sc3nc4ccccc4[nH]3)o2)C1=O (stereo not given),5.17 µM (active)
23,Cn1c(=O)n(C)c2cc(S(=O)(=O)N3CCCc4ccccc43)ccc21,inactive
24,CN(C)c1nc(N)nc(CSc2nnnn2-c2cccc3ccccc23)n1,7.31 µM (active)
25,COc1ccc(C)cc1S(=O)(=O)N1CCN(S(=O)(=O)c2cc(C(=O)O)ccc2C)CC1,inactive
26,Cc1ccc(CN2CC(N3CCC(Cc4ccccc4)CC3)CS2(=O)=O)cc1 (stereo not given),20.6 µM (active)
27,Cc1oc2c(F)c(F)c(F)c(F)c2c1S(=O)(=O)Nc1cccc(C(F)(F)F)c1,20.6 µM (active)

# — PubChem BioAssay AID720534 (National Center for Advancing Translational Sciences (NCATS), 2013)
